Targets with the largest changes are over-represented here; the source holds about 21,000 in all.
Compound: Cc1cc(ccc1-c1ccccc1)C(=O)N1CCCN(CC1)C(=O)CCl [compound 10]
Experiment: probe-labelled cysteine peptide fold change vs DMSO (competition) (log2 fold change); higher = less target engagement (more negative = stronger competition)
Conditions: THP-1, incubation time: 4 h
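Further: competitive profiling in live THP-1 cells: cysteine peptides tagged with an iodoacetamide desthiobiotin (IA-DTB) probe, intensity after compound treatment relative to DMSO-treated cells.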

UniProt Q9UBR2, sequence (Q9UBR2 whole entry, looked up): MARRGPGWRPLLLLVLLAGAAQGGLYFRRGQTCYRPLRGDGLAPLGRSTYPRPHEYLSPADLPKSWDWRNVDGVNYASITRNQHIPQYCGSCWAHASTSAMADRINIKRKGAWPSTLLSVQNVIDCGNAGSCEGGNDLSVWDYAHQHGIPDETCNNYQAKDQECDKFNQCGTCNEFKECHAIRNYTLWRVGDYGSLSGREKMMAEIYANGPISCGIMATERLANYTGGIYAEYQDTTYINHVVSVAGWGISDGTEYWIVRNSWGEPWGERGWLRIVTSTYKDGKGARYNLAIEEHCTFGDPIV
UniProt O60610, sequence (O60610 whole entry, looked up): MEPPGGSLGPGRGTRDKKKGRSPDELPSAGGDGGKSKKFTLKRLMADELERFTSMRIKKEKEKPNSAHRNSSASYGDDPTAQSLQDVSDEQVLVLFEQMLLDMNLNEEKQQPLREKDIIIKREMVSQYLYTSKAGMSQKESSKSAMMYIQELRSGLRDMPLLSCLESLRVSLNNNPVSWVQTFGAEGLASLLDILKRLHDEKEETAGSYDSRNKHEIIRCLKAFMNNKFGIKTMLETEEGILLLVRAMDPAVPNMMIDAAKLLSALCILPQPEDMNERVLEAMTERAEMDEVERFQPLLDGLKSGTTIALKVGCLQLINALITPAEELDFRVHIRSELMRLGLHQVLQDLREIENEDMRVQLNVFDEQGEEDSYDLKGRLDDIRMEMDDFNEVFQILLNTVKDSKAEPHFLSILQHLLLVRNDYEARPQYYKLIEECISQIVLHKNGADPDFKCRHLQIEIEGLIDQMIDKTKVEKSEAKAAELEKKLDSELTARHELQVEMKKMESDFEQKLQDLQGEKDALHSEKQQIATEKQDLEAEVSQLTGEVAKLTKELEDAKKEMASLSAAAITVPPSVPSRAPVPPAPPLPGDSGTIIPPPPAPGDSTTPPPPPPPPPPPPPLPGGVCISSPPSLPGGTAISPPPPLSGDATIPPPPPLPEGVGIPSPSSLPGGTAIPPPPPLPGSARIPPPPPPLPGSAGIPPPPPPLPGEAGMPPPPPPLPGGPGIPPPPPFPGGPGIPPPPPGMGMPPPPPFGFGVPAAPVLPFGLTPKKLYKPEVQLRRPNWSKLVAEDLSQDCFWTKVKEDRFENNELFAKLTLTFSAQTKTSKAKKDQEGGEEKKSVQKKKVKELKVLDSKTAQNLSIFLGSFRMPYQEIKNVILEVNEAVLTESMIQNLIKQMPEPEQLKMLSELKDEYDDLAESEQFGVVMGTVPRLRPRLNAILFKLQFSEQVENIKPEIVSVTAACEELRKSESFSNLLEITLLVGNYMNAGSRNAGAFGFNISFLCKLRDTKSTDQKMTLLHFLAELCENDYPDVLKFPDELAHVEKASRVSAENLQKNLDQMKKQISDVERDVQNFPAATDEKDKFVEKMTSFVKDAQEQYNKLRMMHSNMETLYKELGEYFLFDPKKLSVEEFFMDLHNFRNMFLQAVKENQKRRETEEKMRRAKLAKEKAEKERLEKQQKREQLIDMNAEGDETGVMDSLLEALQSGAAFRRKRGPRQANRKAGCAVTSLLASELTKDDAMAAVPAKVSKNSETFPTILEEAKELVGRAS
UniProt P08311, sequence (P08311 whole entry, looked up): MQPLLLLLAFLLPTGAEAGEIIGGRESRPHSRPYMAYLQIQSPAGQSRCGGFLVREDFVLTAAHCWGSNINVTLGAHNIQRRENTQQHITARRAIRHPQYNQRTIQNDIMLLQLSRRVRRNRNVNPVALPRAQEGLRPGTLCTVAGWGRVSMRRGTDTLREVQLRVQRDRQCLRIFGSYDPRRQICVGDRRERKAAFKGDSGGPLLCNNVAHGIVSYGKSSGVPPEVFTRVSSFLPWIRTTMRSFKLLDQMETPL
UniProt O14579, sequence (O14579 whole entry, looked up): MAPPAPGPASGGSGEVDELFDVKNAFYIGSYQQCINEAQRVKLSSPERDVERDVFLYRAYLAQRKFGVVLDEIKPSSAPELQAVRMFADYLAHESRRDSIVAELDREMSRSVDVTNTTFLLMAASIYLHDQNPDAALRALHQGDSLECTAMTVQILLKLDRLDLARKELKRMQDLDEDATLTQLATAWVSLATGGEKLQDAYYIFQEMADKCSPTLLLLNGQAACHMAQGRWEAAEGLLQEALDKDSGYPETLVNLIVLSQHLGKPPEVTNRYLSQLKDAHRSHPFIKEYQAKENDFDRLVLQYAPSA
UniProt P50238, sequence (P50238 whole entry, looked up): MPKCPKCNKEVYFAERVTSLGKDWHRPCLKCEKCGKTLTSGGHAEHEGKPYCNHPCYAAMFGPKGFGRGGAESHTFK
UniProt Q9NSV4, sequence (Q9NSV4 whole entry, looked up): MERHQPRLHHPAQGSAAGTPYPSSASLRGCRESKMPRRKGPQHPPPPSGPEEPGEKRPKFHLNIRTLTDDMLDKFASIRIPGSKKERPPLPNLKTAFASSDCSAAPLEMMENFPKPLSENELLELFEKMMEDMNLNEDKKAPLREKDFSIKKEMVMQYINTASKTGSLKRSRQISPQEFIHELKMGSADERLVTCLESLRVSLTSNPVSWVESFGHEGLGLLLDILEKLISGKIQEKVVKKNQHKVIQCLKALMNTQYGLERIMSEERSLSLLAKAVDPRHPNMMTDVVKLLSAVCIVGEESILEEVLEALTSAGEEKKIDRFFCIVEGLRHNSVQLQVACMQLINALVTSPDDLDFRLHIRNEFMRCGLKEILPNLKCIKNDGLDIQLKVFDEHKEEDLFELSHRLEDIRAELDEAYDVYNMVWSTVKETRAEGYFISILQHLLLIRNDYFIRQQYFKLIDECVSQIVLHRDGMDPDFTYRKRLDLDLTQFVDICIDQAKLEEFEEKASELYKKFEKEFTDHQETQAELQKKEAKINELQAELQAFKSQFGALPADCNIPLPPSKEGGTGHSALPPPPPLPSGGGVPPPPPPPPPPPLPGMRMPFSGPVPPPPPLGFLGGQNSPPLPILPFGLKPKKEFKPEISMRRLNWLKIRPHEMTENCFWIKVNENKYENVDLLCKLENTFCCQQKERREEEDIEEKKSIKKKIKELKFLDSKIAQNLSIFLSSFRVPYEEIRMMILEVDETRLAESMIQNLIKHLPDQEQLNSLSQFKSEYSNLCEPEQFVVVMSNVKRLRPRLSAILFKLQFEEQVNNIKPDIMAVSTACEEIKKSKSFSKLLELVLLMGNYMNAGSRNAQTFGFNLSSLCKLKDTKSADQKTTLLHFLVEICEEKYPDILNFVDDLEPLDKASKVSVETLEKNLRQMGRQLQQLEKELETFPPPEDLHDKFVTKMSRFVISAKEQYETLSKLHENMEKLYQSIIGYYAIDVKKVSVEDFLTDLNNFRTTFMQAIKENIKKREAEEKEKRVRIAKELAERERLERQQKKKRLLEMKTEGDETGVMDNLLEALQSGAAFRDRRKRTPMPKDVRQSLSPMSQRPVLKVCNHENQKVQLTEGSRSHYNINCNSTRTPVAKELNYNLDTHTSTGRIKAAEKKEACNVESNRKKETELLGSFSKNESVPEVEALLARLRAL
UniProt P49747, sequence (P49747 whole entry, looked up): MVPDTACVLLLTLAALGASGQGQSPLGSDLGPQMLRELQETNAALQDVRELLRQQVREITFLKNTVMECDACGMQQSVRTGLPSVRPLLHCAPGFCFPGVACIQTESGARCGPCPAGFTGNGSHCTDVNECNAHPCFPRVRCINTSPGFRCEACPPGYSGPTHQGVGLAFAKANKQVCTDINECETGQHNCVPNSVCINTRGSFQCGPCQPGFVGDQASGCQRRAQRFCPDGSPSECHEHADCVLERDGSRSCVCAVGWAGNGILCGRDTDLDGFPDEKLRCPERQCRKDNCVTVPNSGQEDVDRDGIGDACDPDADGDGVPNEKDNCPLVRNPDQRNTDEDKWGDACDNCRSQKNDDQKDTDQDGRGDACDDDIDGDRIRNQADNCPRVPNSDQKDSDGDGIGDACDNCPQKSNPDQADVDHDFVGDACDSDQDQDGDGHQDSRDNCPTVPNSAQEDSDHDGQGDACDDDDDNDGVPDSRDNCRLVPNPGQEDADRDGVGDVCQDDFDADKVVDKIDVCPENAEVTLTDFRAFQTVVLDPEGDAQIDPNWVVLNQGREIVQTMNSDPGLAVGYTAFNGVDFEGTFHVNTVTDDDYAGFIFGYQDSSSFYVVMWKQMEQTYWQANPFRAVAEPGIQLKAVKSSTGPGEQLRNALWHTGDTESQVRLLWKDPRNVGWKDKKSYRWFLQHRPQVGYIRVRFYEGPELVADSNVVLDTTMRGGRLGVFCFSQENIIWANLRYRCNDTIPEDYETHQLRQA
UniProt Q9UKF6, sequence (Q9UKF6 whole entry, looked up): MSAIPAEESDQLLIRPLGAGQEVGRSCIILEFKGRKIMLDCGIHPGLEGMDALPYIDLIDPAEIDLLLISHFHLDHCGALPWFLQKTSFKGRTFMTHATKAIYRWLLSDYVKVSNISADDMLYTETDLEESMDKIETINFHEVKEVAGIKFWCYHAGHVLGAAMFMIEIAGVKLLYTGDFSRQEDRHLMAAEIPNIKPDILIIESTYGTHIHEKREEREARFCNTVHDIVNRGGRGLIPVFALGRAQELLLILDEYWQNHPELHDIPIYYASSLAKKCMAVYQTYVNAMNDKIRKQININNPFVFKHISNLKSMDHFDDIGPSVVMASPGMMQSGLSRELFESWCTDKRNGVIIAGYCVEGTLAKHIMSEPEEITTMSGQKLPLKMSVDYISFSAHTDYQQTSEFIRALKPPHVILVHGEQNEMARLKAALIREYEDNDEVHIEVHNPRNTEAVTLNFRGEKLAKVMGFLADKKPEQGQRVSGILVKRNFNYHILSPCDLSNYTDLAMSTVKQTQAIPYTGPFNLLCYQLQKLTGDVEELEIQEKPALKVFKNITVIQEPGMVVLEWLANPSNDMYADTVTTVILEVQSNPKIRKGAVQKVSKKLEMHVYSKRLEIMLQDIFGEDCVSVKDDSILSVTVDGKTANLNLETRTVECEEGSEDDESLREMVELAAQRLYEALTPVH

Row | Target | probe-labelled cysteine peptide fold change (10 µM) | probe-labelled cysteine peptide fold change (50 µM)
1 | DIAPH1_O60610_1227_KAGCAVTSLLASELTK (UniProt O60610) | -0.218 | -1.27
2 | CTPS1_P17812_30_SCGLHVTSIK (UniProt P17812) | 0.14 | 0.147
3 | COMP_P49747_371_GDACDDDIDGDR (UniProt P49747) | -1.61 | -0.768
4 | CPSF3_Q9UKF6_626_RLEIMLQDIFGEDCVSVK (UniProt Q9UKF6) | -0.0218 | 0.198
5 | CRIP1_P50238_52+56_PYCNHPCYAAMFGPK (UniProt P50238) | 0.0432 | -0.424
6 | DNMT1_P26358_1476+1478_GVCSCVEAGK (UniProt P26358) | -1.56 | < -5
7 | CTR9_Q6PD62_196_TNPGCPAEVR (UniProt Q6PD62) | -0.0165 | -0.0939
8 | CTSG_P08311_207_AAFKGDSGGPLLCNNVAHGIVSYGK (UniProt P08311) | -0.329 | -0.817
9 | DGKE_P52429_167_TVHDECMK (UniProt P52429) | -0.082 | -0.168
10 | CORO1B_Q9BR76_25_NDQCYEDIR (UniProt Q9BR76) | -0.0464 | -0.0083
11 | CTSZ_Q9UBR2_164_DQECDK (UniProt Q9UBR2) | -0.0913 | -0.207
12 | COPE_O14579_225_CSPTLLLLNGQAACHMAQGR (UniProt O14579) | 0.0563 | 0.158
13 | DNMT1_P26358_1339_ACQLSVVVDDKK (UniProt P26358) | -0.133 | -1.16
14 | DIAPH3_Q9NSV4_663_IRPHEMTENCFWIK (UniProt Q9NSV4) | -0.0626 | -0.468
